In assay [1] the test system is Human papillomavirus type 1a protein E7 (residues 44-93). Kind of assay: HPV1a E7 fragment binders on microarrays, primary screen, biochemical, small-molecule microarray, residues 44-93, 635 nm fluorescence (AID 1108).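 Further: E7 fragment applied at 1 µg/mL in TBST for 1 h at 4 C; score combines spot fluorescence with its signal to noise ratio.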 As to conditions: small-molecule microarray binding, fluorescence 635 nm; higher = more signal.
Assay [2] can be described thus: modulators of HCV replicon luciferase signal, primary screen, HCV replication inhibitor project, Huh7 cells, luciferase reporter (AID 1109).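 Further: huh7 hepatoma cells harbouring a luciferase neomycin HCV replicon reporter; luciferase luminescence as measure of HCV replicon replication; test concentration not given here.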 As to conditions: 48 h, higher = more signal. For orientation: A replicon is a self-replicating genome or part of one, used to study replication in cells.
Assay [3] addresses Left-right determination factor 2 (Homo sapiens) (UniProt O00292). Kind of assay: LEFTY2 binders on small-molecule microarrays, primary screen, biochemical, small-molecule microarray, 635 nm fluorescence scan (AID 1110). As to conditions: LEFTY2 binding, higher = more signal.
Assay [4] deals with Calmodulin-1 (Homo sapiens) (UniProt P0DP23). Kind of assay: CALM1 binders on microarrays, EGTA buffer, profiling panel, biochemical, small-molecule microarray, Cy5-labelled CALM1 (AID 1111).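 Further: labelled calmodulin applied in Tris saline Tween buffer holding calcium plus EGTA and DTT.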 As to conditions: Cy5-CALM1 binding fluorescence, higher = more signal.
The target is the same in assay [5]. Kind of assay: calcium-bound CALM1 binders on microarrays, profiling panel, artefact control for SMM control-protein annotation, biochemical, small-molecule microarray, Cy5-labelled CALM1, plus calcium (AID 1112).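 Further: score merges spot fluorescence with signal to noise from triplicate slides.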 As to conditions: Cy5-CALM1 binding fluorescence, higher = more signal.
A short description of assay [6]: small-molecule microarray binders of probe aWnt5a, primary screen, biochemical, biotinylated probe, 635/667 nm fluorescence (AID 1113).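 Further: score merges 667 nm fluorescence intensity with signal-to-noise per printed feature.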 As to conditions: higher = more signal.
The nature of assay [7]: small-molecule microarray binders of probe aShh, primary screen, biochemical, biotinylated probe, 635/667 nm fluorescence (AID 1114).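 Further: probe is biotin-labelled aShh protein from a stem cell growth factor screen; measures binding of labelled protein to compounds printed on the slide; score merges feature fluorescence at 667 nm with signal-to-noise.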 As to conditions: higher = more signal.
The nature of assay [8]: small-molecule microarray binders of probe aNog, primary screen, biochemical, biotinylated probe, 635/667 nm fluorescence (AID 1115).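 Further: probe is biotinylated aNog protein used at 0.15 µg/mL for 1 h at 4 C; z-score combines 667 nm fluorescence of each spot with its signal to noise.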 As to conditions: higher = more signal.
Assay [9] deals with Torsin-1A-interacting protein 1 (Homo sapiens) (UniProt Q5JTV8). Kind of assay: LAP1 binders from COS7 cell lysate, primary screen, small-molecule microarray, 635/667 nm fluorescence (AID 1116). As to conditions: COS7-hLAP1 lysate binding, 635 nm fluorescence, higher = more signal.
In assay [10] the target is Alpha-bungarotoxin (Bungarus multicinctus) (UniProt P60615). Kind of assay: alpha-bungarotoxin binders on microarray, profiling panel, artefact control for SMM control protein annotation, biochemical, small-molecule microarray, Alexa647 label, 635/667 nm fluorescence (AID 1117). As to conditions: alpha-BTX-A647 binding fluorescence, higher = more signal.
Assay [11] addresses Albumin (Bos taurus) (UniProt P02769). The experiment in a line: bovine serum albumin binders on microarray, profiling panel, artefact control for SMM control protein annotation, biochemical, small-molecule microarray, Alexa647 label, 635/667 nm fluorescence (AID 1118).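 Further: score merges 667 nm emission intensity and signal-to-noise per printed compound spot.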 As to conditions: BSA-A647 binding, fluorescence 635 nm, higher = more signal.
The nature of assay [12]: small-molecule microarray binders of probe aXIP, primary screen, biochemical, NeuroSMM set, 635/667 nm fluorescence (AID 1119).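 Further: probe is the protein aXip251-270 applied at 1 µg/mL to compound-printed slides; binding of probe to printed compounds measured as 667 nm fluorescence plus signal to noise.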 As to conditions: higher = more signal, called active from +8 up or from −8 down.
Assay [13] can be described thus: small-molecule binders of probe aNOTCH3, primary screen, biochemical, small-molecule microarray, 635/667 nm fluorescence (AID 1120).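 Further: probe is a biotin-tagged antibody raised against NOTCH3 rather than NOTCH3 protein; score merges spot fluorescence near 667 nm with spot signal to noise.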 As to conditions: higher = more signal.
Assay [14] can be described thus: small-molecule binders of probe aNOTCH2, primary screen, biochemical, small-molecule microarray, 635/667 nm fluorescence (AID 1121).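 Further: score merges feature fluorescence read at 667 nm with its signal to noise.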 As to conditions: higher = more signal.
Assay [15] deals with Carbonic anhydrase 2 (Homo sapiens) (UniProt P00918). Kind of assay: CAII small-molecule binders, profiling panel, biochemical, small-molecule microarray, Alexa647-labelled CAII (AID 1122). As to conditions: CAII-A647 binding fluorescence, higher = more signal.
The nature of assay [16]: COS7 lysate on small-molecule microarray, probe aHis, 635 nm (AID 1123).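 Further: z-score combines 667nm fluorescence intensity with signal-to-noise per printed compound spot.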 As to conditions: COS7 cell lysate, fluorescence, higher = more signal.
A short description of assay [17]: compound binding in COS7 lysate, probe aLAP1, primary screen, cell lysate, small-molecule microarray (AID 1124).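 Further: lysate comes from COS7 cells expressing LAP1 and is applied at 0.3 µg/mL; score merges spot fluorescence near 667 nm with signal-to-noise over triplicate slides.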 As to conditions: probe aLAP1, fluorescence, higher = more signal.
Assay [18] relates to Sam68 (KHDRBS1). Kind of assay: Sam68 small-molecule binders, primary screen, biochemical, small-molecule microarray, 635 nm fluorescence (AID 1125).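 Further: score merges 667 nm channel intensity with signal to noise over triplicate slides.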 As to conditions: small-molecule microarray binding, higher = more signal.
The subject of assay [19] is Chordin-like protein 2 (CHRDL2). The experiment in a line: CHRDL2 small-molecule binders, primary screen, biochemical, small-molecule microarray, 635 nm fluorescence (AID 1126).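 Further: printed compound slides probed with Chrdl2 protein at 4 µg/mL for 1 h at 4 C; score merges 667 nm emission intensity with signal to noise over three replicate slides.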 As to conditions: small-molecule microarray binding, fluorescence 635 nm; higher = more signal.
In assay [20] the target is Concanavalin-A (Canavalia ensiformis) (UniProt P02866). Kind of assay: ConA small-molecule binders, primary screen, artefact control for SMM control protein annotation, biochemical, small-molecule microarray, Alexa647 label, 635 nm (AID 1127).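 Further: z combines 667 nm emission intensity with signal-to-noise across three replicate slides.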 As to conditions: ConA-A647 binding fluorescence, higher = more signal.

Active and inactive are the calls of the source.

Left-right determination factor 2 (Homo sapiens), sequence (O00292 whole entry, looked up): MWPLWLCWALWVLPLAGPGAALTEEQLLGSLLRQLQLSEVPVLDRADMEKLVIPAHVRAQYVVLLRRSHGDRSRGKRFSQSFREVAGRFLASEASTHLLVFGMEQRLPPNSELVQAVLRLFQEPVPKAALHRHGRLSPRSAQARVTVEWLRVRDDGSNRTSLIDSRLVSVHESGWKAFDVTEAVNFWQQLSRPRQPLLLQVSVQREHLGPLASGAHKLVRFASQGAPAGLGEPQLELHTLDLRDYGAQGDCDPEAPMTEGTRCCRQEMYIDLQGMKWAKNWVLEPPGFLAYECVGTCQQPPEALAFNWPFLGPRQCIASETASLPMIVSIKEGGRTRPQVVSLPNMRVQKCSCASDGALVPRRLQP
Alpha-bungarotoxin (Bungarus multicinctus), sequence (P60615 whole entry, looked up): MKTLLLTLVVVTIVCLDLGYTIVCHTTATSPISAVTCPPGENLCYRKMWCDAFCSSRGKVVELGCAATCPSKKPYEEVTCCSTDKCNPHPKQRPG
Torsin-1A-interacting protein 1 (Homo sapiens), sequence (Q5JTV8 whole entry, looked up): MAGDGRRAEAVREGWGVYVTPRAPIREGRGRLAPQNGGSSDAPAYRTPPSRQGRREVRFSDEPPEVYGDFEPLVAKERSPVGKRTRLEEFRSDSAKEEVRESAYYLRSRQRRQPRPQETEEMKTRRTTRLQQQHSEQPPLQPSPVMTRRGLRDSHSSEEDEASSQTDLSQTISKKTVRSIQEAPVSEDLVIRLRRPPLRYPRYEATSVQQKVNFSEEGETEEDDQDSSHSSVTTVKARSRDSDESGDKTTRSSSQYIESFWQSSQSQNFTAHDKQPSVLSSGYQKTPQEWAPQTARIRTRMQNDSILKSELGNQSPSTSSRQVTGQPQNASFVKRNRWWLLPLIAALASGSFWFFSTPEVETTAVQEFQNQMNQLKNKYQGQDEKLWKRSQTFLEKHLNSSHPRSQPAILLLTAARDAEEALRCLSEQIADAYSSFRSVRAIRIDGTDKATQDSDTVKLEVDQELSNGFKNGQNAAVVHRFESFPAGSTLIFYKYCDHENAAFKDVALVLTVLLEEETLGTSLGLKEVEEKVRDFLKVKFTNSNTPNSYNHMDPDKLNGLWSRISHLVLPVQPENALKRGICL
Concanavalin-A (Canavalia ensiformis), sequence (P02866 whole entry, looked up): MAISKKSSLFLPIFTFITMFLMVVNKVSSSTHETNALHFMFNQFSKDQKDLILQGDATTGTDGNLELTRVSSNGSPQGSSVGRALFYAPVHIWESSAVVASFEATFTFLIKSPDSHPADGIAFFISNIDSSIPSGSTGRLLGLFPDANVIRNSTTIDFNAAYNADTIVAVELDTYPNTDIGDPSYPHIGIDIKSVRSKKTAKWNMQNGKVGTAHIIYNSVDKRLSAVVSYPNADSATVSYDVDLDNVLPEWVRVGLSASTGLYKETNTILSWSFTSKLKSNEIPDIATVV
Albumin (Bos taurus), sequence (P02769 whole entry, looked up): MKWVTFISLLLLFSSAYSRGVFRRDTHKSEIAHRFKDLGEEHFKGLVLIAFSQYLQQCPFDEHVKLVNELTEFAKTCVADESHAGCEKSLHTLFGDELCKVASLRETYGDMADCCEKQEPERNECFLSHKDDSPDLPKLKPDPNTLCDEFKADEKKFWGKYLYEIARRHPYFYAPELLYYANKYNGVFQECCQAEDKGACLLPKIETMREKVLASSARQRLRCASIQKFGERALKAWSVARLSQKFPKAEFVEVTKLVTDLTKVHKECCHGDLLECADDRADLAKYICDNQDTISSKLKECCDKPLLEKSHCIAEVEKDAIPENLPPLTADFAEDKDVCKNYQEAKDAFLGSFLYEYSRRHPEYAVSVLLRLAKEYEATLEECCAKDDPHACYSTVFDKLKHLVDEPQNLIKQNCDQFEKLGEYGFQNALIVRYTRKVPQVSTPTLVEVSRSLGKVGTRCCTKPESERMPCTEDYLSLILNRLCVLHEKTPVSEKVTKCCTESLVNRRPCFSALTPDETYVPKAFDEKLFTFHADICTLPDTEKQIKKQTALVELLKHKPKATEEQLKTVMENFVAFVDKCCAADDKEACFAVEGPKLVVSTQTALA

Take `C=C(CCCC)/C(=C/C[C@@H](OC(C)=O)c1cccc(OCCO)c1)c1cnc2ccccc2c1`: the composite z-score in assay [1] was 0.571; in assay [3], 0.257; in assay [4], -0.18; in assay [5], -0.387; in assay [6], -0.124; in assay [7], -0.0709. For the same compound, the composite z-score is 0.123 in [8]; 0.314 in assay [9]; 1.07 in [10]; 0.0156 in assay [11]; 0.0141 in assay [13]; -0.124 in assay [14]. Also, the composite z-score in assay [15] is 0.687; in assay [16] it was 0.366; in [17] it was -0.0843; in assay [18], 0.788; in assay [19] it was 0.777; in [20] it was 0.606. In [2], the z-score is -1.32. Besides, the composite Z-score in [12] was 0.785 (inactive).
As to `C=C(CCCC)/C(=C/C[C@H](OC(C)=O)c1ccc(OCCO)cc1)c1cnc2ccccc2c1`, the composite z-score in assay [1] is 1.43; in assay [3], 0.52; in assay [4], -0.185; in [5], -0.378; in assay [6], -0.101; in [7] it was -0.0035. Besides, the composite z-score was -0.483 in [8]; 0.491 in assay [9]; 1.85 in assay [10]; 0.466 in assay [11]; 0.116 in [13]; -0.108 in [14]. Also, the composite z-score in assay [15] was found to be 0.471; in assay [16], 1.2; in assay [17], 0.117; in assay [18] it was 1.31; in assay [19], 1.05; in assay [20], 0.817. Moreover, the z-score in [2] was -2.43. For the same compound, in assay [12], the composite Z-score is 0.0474 (inactive).
With `COCC(=C=CC[C@H](O)c1cccc(OCCO)c1)CCO`, the composite z-score in [1] was 1.02; in assay [3] it was 0.0075; in assay [4], -0.488; in [5] it was -0.487; in assay [6], -0.127; in [7], -0.156. The composite z-score in assay [8] was 0.0395; in assay [9], -0.0815; in [10] it was -0.113; in [11], 0.663; in [13], -0.0311; in assay [14], -0.166. The composite z-score in [15] is 0.462; in [16] it was 1.44; in assay [17], -0.0637; in assay [18], 0.431; in assay [19], 0.247; in [20], -0.042. For the same compound, the z-score in assay [2] was -0.119. Further, in assay [12], the composite Z-score is -0.0662 (inactive).
For `CCOC(=O)C1=CC[C@H]2C(=O)N(c3ccccc3)C(=O)[C@@H]12`, the composite z-score was 1.51 in assay [1]; 0.791 in assay [3]; 0.802 in assay [4]; -0.513 in assay [5]; 0.027 in assay [6]; -0.0793 in [7]. Besides, the composite z-score was 1.15 in assay [8]; 1.14 in [9]; 0.203 in [10]; 0.916 in [11]; 0.0893 in assay [13]; -0.046 in [14]. Further, the composite z-score worked out at 0.848 in assay [15]; 2.7 in assay [16]; 0.786 in assay [17]; 1.31 in assay [18]; 0.613 in [19]; 1.05 in [20]. The z-score in [2] is -1.36. The composite Z-score in assay [12] was 1.58 (inactive).
On to `CCCCCCCCCCC(O)C1C=CC2C(=O)NC(=O)C2N1Nc1ccc(Cl)cc1Cl` (stereo not given), for which the composite z-score was 0.732 in assay [1]; -1.67 in assay [3]; 1.21 in [4]; 1.21 in assay [5]; -0.122 in [6]; -0.138 in [7]. Also, the composite z-score in assay [8] is 1.07; in assay [9], 0.345; in assay [10] it was -0.133; in [11], 0.145; in assay [13], -0.0288; in assay [14], -0.077. Further, the composite z-score in assay [15] is 0.442; in [16], 1.66; in assay [17], 0.192; in [18] it was -0.0789; in assay [19], 0.0425; in assay [20], 0.248. Also, the z-score in assay [2] was -1.26. The composite Z-score in [12] is -0.383 (inactive).
For the compound `COC(=O)c1c2oc(c1C(=O)OC)C(=O)N[C@@H](C(C)C)Cn1cc(nn1)C1(CCCCC1)NC(=O)N[C@H](CO)CC2`, the composite z-score was 0.218 in [1]; -0.05 in assay [3]; -0.346 in assay [4]; -0.403 in assay [5]; -0.0269 in [6]; -0.0769 in [7]. Besides, the composite z-score in assay [8] was 0.621; in assay [9], 0.764; in assay [10] it was -0.216; in [11], -0.0901; in assay [13], -0.122; in assay [14], -0.0761. Further, the composite z-score in assay [15] was 0.828; in assay [16] it was 1.18; in [17], -0.0841; in [18], 0.194; in [19] it was 0.199; in [20] it was 0.689. For the same compound, the z-score in assay [2] was determined as 1.48. In addition, the composite Z-score in assay [12] is -0.203 (inactive).

(Values after PubChem BioAssay.)
